Results taken from PubChem BioAssay AID1159580 (chemical genetic matrix, 2015).
About 2,000 (36%) of roughly 5,500 compounds were called active. Roughly 18% stayed inconclusive and do not appear here. No stated cut-off is given here; in the data, active means normalized growth mostly below about 0.91 (no sharp cut-off); inconclusive means no clear call, values can overlap the other calls; inactive means mostly above about 0.92. The list shows a part of the results.

Assay: chemical genetic growth profiling, strain panel (AID 1159580);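 further: tested at 20 µM; growth read once vehicle control cultures reached saturation at 30 °C; 1 = growth at the plate median or of vehicle wells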
Conditions: S. cerevisiae deletion strains, growth OD

Measured: normalized growth

CC(=O)O[C@]1(C(C)=O)CCC2C3C=C(Cl)C4=CC(=O)[C@@H]5C[C@@H]5[C@]4(C)C3CC[C@@]21C (some centres undefined)
inactive: locus YAL021C, strain ccr4, stronger effect = lower value 1.06 | locus YAL026C, strain drs2, stronger effect = lower value 1.02 | locus YAL030W, strain snc1, stronger effect = lower value 1.01 | locus YBL061C, strain skt5, stronger effect = lower value 1.01 | locus YBR009C, strain hhf1, stronger effect = lower value 0.973 | locus YBR023C, strain chs3, stronger effect = lower value 1 | locus YBR171W, strain sec66, stronger effect = lower value 1.02 | locus YBR231C, strain swc5, stronger effect = lower value 1.03 | locus YBR279W, strain paf1, stronger effect = lower value 0.997 | locus YCL011C, strain gbp2, stronger effect = lower value 0.99 | locus YCL016C, strain dcc1, stronger effect = lower value 0.992 | locus YCL061C, strain MRC1, stronger effect = lower value 1.02 | locus YCL069W, strain vba3, stronger effect = lower value 1.01 | locus YCR088W, strain abp1, stronger effect = lower value 1.01 | locus YDL005C, strain med2, stronger effect = lower value 1 | locus YDL040C, strain nat1, stronger effect = lower value 1.01 | locus YDR001C, strain nth1, stronger effect = lower value 1.01 | locus YDR069C, strain doa4, stronger effect = lower value 1.04 | locus YDR137W, strain rgp1, stronger effect = lower value 0.968 | locus YDR159W, strain sac3, stronger effect = lower value 0.946 | locus YDR195W, strain ref2 1.05 | locus YDR297W, strain sur2, stronger effect = lower value 1.02 | locus YDR334W, strain swr1, stronger effect = lower value 1 | locus YDR335W, strain msn5, stronger effect = lower value 1.01 | locus YDR392W, strain spt3, stronger effect = lower value 0.861 | locus YEL003W, strain gim4, stronger effect = lower value 1.02 | locus YEL037C, strain rad23, stronger effect = lower value 1.02 | locus YEL061C, strain CIN8 (second series), stronger effect = lower value 1.01 | locus YER015W, strain faa2, stronger effect = lower value 1 | locus YER016W, strain bim1, stronger effect = lower value 1.01 | locus YER111C, strain swi4, stronger effect = lower value 1.02 | locus YER155C, strain BEM2 (second series), stronger effect = lower value 1.05 | locus YFR010W, strain ubp6, stronger effect = lower value 1.03 | locus YGL167C, strain pmr1, stronger effect = lower value 1.03 | locus YGL173C, strain kem1, stronger effect = lower value 1.02 | locus YGL227W, strain vid30, stronger effect = lower value 0.997 | locus YGL240W, strain doc1, stronger effect = lower value 1.02 | locus YGL253W, strain hxk2, stronger effect = lower value 0.973 | locus YHR013C, strain ard1, stronger effect = lower value 1.03 | locus YHR027C, strain rpn1, stronger effect = lower value 1.01 | locus YHR030C, strain SLT2, stronger effect = lower value 1.03 | locus YHR079C, strain IRE1, stronger effect = lower value 1.02 | locus YHR142W, strain chs7, stronger effect = lower value 0.988 | locus YJL092W, strain hpr5, stronger effect = lower value 1.02 | locus YJL095W, strain BCK1 (second series), stronger effect = lower value 1.02 | locus YJL095W, strain BCK1, stronger effect = lower value 1.02 | locus YJL115W, strain asf1, stronger effect = lower value 1.01 | locus YJL129C, strain trk1, stronger effect = lower value 1.01 | locus YJL154C, strain vps35, stronger effect = lower value 1.01 | locus YJL164C, strain tpk1, stronger effect = lower value 0.992 | locus YJL166W, strain qcr8, stronger effect = lower value 1.02 | locus YJR066W, strain TOR1, stronger effect = lower value 0.997 | locus YKL160W, strain elf1, stronger effect = lower value 1.01 | locus YKR026C, strain gcn3, stronger effect = lower value 1.01 | locus YKR091W, strain srl3, stronger effect = lower value 1.01 | locus YLL001W, strain dnm1, stronger effect = lower value 1.02 | locus YLL026W, stronger effect = lower value 1.01 | locus YLL041C, strain sdh2, stronger effect = lower value 1.01 | locus YLR027C, strain aat2, stronger effect = lower value 1.02 | locus YLR113W, strain HOG1, stronger effect = lower value 1.03 | locus YLR221C, strain rsa3, stronger effect = lower value 0.982 | locus YLR258W, strain gsy2, stronger effect = lower value 1.01 | locus YLR262C, strain YPT6 (second series), stronger effect = lower value 0.977 | locus YLR320W, strain mms22, stronger effect = lower value 0.979 | locus YLR342W, strain FKS1, stronger effect = lower value 1.01 | locus YLR357W, strain rsc2, stronger effect = lower value 0.999 | locus YLR370C, strain arc18, stronger effect = lower value 1.02 | locus YLR384C, strain iki3, stronger effect = lower value 1.01 | locus YML120C, strain ndi1, stronger effect = lower value 1.02 | locus YMR058W, strain fet3, stronger effect = lower value 1.02 | locus YMR125W, strain sto1, stronger effect = lower value 1.02 | locus YMR129W, stronger effect = lower value 1.01 | locus YMR205C, strain PFK2, stronger effect = lower value 0.991 | locus YMR231W, strain pep5, stronger effect = lower value 1.01 | locus YNL071W, strain lat1, stronger effect = lower value 0.963 | locus YNL183C, strain NPR1, stronger effect = lower value 0.986 | locus YNL209W, strain ssb2, stronger effect = lower value 0.999 | locus YNL248C, strain rpa49, stronger effect = lower value 1.01 | locus YNL322C, strain KRE1 (second series), stronger effect = lower value 1.01 | locus YNR049C, strain mso1, stronger effect = lower value 1 | locus YOR001W, strain rrp6, stronger effect = lower value 1.03 | locus YOR070C, strain gyp1, stronger effect = lower value 1 | locus YOR080W, strain dia2, stronger effect = lower value 1.02 | locus YOR083W, strain WHI5, stronger effect = lower value 0.983 | locus YOR106W, strain vam3, stronger effect = lower value 1.01 | locus YOR231W, strain MKK1, stronger effect = lower value 1.02 | locus YOR265W, strain rbl2, stronger effect = lower value 1.02 | locus YOR270C, strain vph1, stronger effect = lower value 0.954 | locus YOR290C, strain snf2, stronger effect = lower value 0.995 | locus YPL051W, strain arl3, stronger effect = lower value 1.01 | locus YPL078C, strain atp4, stronger effect = lower value 1.01 | locus YPL106C, strain sse1, stronger effect = lower value 1.04 | locus YPL240C, strain hsp82, stronger effect = lower value 1.02 | locus YPL256C, strain CLN2, stronger effect = lower value 1.03
